Screening data: PubChem, Broad Institute
PAX8 inh HTS = PAX8 transcriptional activity inhibition. RMG-I TPO-luciferase reporter, SteadyGlo, 24 h. inhibition, % at 12.6 µM. actives 1.2% (n = 360,000). AID 652154;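 active means mean replicate inhibition at least 60% with every replicate also reaching 60%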;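 further: luciferase light reporting Pax8 driven TPO promoter activity; plate controls were median of neutral control wells for no effect and mitoxantrone controls for full effect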
LGR2 antag = blocks bursicon-induced cAMP signaling via Drosophila LGR2. actives 0.35% (n = 380,000). inhibition, % at 9.99 µM. HEK293 LGR2, CRE-luciferase, bursicon-stimulated, 4 h;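 active means drop in luminescence signal, shown as inhibition above about 50% in the replicate tests, limit read from the data, passing the limit was not always enough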;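 further: agonist challenge used bursicon conditioned medium at about half maximal strength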
EWS-Fli inh = EWS/Fli transcriptional activity inhibition. actives 0.67% (n = 350,000). inhibition, % at 12.6 µM. A673 NR0B1-luciferase reporter, viability-normalised;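 active means mean inhibition of at least 50% after viability correction, with every replicate also passing that limit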;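 further: firefly luciferase signal divided by Alamar Blue viability fluorescence both relative to DMSO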
Ecoli rRNA inh = inhibits bacterial ribosomal RNA function over humanized ribosomes; E. coli WT GFP vs humanized-ribosome RFP mutants, fluorescence, 24 h; stronger effect = lower value; DMSO median 0, no signal -100; AID 720706; GFP signal change (wild-type ribosome), % (no concentration beside the values); actives 1.6% (n = 350,000);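 active means significant combined selectivity score with lowered wild-type GFP, culture density cut under 30%, mutant RFP and density less affected; inactive means any of these conditions unmet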
PGC1a acetyl inh = PGC1a acetylation modulation, inhibitor mode. actives 0.17% (n = 350,000). U2OS PGC1a acetylation, AlphaScreen anti-acetyl-lysine; with virally co-expressed GCN5 acetyltransferase. AID 651687. inhibition, % at 15.6 µM;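 active means every replicate shows inhibition of at least 40%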;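 further: 0% = neutral control wells and 100% = positive control wells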
SIRT5 inh = inhibitors of human sirtuin-5 desuccinylase | Q9NXA8 | Purified SirT5, succinyl-peptide AMC, trypsin-coupled fluorescence | inhibition, % at 15 µM | actives 1.1% (n = 330,000) | AID 652115; in the data active means inhibition above about 15%
Target sequence (Q9NXA8 whole entry, looked up): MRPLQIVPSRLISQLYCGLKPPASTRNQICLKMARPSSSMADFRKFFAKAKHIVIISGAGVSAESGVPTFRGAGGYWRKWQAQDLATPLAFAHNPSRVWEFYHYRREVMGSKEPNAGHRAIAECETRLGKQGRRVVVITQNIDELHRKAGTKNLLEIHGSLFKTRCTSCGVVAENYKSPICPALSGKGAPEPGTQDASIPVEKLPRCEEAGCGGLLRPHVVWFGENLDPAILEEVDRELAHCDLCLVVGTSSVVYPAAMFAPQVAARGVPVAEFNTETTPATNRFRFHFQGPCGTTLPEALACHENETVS
Starred values were filed as active, the others as inactive; ? = inconclusive; nt = no result given. This is a sample that favours compounds with a hit; in the whole collection about 3.4% have one here.

SMILES	PAX8 inh HTS	LGR2 antag	EWS-Fli inh	Ecoli rRNA inh	PGC1a acetyl inh	SIRT5 inh
Oc1c(CN2CCN(c3ccccc3)CC2)cc(Br)c2cccnc12	85*	15	-4	-21	19	-1
CNC(=S)N(Cc1ccc(Cl)cc1)Cc1cccs1	-3	5	-3	-43*	-21	0
CC(C)CN(C[C@H]1N[C@@H](CO)[C@@H]1c1ccc(-c2cncnc2)cc1)C(=O)C1CC1	nt	nt	nt	0	nt	nt
C[C@@H]1CCCCO[C@@H](CN(C)Cc2ccc(Cl)c(Cl)c2)[C@@H](C)CN([C@H](C)CO)C(=O)c2cc(NC(=O)Nc3ccccc3)ccc2O1	14	24	-3	10	9	0
C[C@@H]1CN([C@@H](C)CO)C(=O)Cc2cc(NC(=O)CCCCCC(=O)Nc3ccccc3N)ccc2O[C@@H]1CN(C)Cc1ccc(Cl)c(Cl)c1	70*	15	44	-6	-3	3
COCc1cn(CC[C@@H]2CC[C@@H](NC(=O)Nc3ccc(Cl)cc3)[C@H](CO)O2)nn1	-4	-3	-4	1	7	1
CCCCc1c(-c2ccccc2OC)ncn1CCc1ccccc1OC	27	41	35	-63	nt	5
C[C@@H]1CN([C@H](C)CO)C(=O)c2cc(NC(=O)CCCN(C)C)ccc2O[C@@H]1CN(C)Cc1ccc(C(F)(F)F)cc1	-15	21	-5	1	1	-9
CN1C(=O)c2cc(NC(=O)C3CC3)ccc2OC[C@@H]2O[C@H](CC(=O)NCc3cccc(F)c3)CC[C@@H]21	4	-19	12	-6	13	nt
CCCCN(Cc1cccs1)S(=O)(=O)c1ccc(-c2ccc(=O)[nH]n2)s1	4	7	0	-1	-22	0
CCOC(=O)C1CCN(C2=C(NS(=O)(=O)c3ccc(Br)cc3)C(=O)c3ccccc3C2=O)CC1	29	23	nt	-38*	nt	23*
O=C1NC(=O)/C(=C/c2ccc(OS(=O)(=O)c3ccc(F)cc3F)cc2)N1	14	-4	19	-26*	-13	5
C[C@@H]1CN([C@@H](C)CO)C(=O)c2cc(NC(=O)Cc3ccccc3)ccc2O[C@@H]1CN(C)C(=O)Nc1ccc2c(c1)OCO2	-16	4	-3	3	9	-1
CCCNC(=O)Nc1ccc2c(c1)OC[C@@H](C)N(C(=O)CC)C[C@@H](C)[C@@H](OC)CN(C)C2=O	nt	7	0	0	4	7
O=C1N=C(N2CCN(c3ccccc3)CC2)S/C1=C/c1ccco1	-6	nt	-13	-38*	nt	0
C[C@H]1CN([C@@H](C)CO)S(=O)(=O)c2ccc(-c3ccc(C(=O)N(C)C)cc3)cc2O[C@@H]1CN(C)C(=O)C1CC1	nt	9	1	-2	2	nt
NCCCC[C@H](NC(=O)C1CCNCC1)c1nnc([C@@H](N)Cc2ccc(O)cc2)o1	4	12	-4	6	8	nt
CCCCCCN1C[C@@H](n2cc(-c3ccc(F)cc3)nn2)[C@H](O)C[C@@H]1c1ccc(Cl)cc1	89*	?	23	nt	10	0
COc1nc(N2CCOCC2)nc(-n2cccc2)n1	nt	-12	nt	-1	nt	23*
Cc1ccc(NC(=O)Nn2cnnc2)cc1Cl	-5	6	nt	16	nt	-1
CO[C@@H]1CN(C)C(=O)c2ccc(NC(=O)c3ccccn3)cc2OC[C@@H](C)N(CC2CC2)C[C@H]1C	26	nt	1	nt	14	nt
COc1ccc2nc(SCC(=O)Nc3ccccc3OC)[nH]c2c1	0	10	-12	-24*	nt	13
CC(C)C(NC(=O)CSCc1ccc([N+](=O)[O-])cc1)C(C)C	-2	3	78*	7	nt	2
CCOc1ccc(CCNS(=O)(=O)c2cn(C)cn2)cc1OCC	2	-17	nt	-3	5	33*
Cc1ccc(S(=O)(=O)N(C)C[C@H]2OCCCC[C@@H](C)Oc3ccc(NS(=O)(=O)c4ccc(Cl)cc4)cc3C(=O)N([C@H](C)CO)C[C@@H]2C)cc1	11	-1	1	2	11	17*
C[C@H](CO)N1C[C@H](C)[C@H](CN(C)S(C)(=O)=O)Oc2ncc(/C=C/c3ccccc3)cc2C1=O	nt	11	-5	-1	1	-18
CCOC(=O)c1sc(NC(=O)CSc2nccn2C)nc1C	-105	-36	nt	2	0	16*
CCN(CC)S(=O)(=O)c1cc(OC)ccc1N=Nc1ccc(O)c2ncccc12	96*	20	28	17	28	-1
C[C@H]1CN([C@@H](C)CO)C(=O)Cc2cc(NC(=O)Nc3ccc(F)cc3)ccc2O[C@@H]1CN(C)Cc1ccc2c(c1)OCO2	7	27	-10	-32	2	-4
COc1ccccc1CNC(=O)C[C@@H]1C[C@@H]2c3cc(NC(=O)C4CCC4)ccc3O[C@@H]2[C@@H](CO)O1	-12	-5	1	-5	9	6
